Assay [1] in a line: AP1 Signaling Pathway (AID 357; active = well fitted curve in either direction with a large enough effect, not every such curve was filed as active;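 also: ME-180 reporter cells stimulated with EGF at its EC50 level; % is scaled to controls: 0 for no effect and ±100 for the full control effect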). Conditions: ME-180 AP-1-bla reporter, EGF-induced, beta-lactamase ratio, 5 h; at 7.69 µM (top of the series) unless noted. The procedure, abridged:
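In this screen, ME-180 cells in Opti-MEM with 0.5% dialyzed FBS received EC50 EGF and compound titrations for 5 h. AP-1 reporter beta-lactamase was detected via CCF4 ratio, giving AC50 for positive and negative modulators.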

The target in assay [2] is Cytochrome P450 1A2 (Homo sapiens) (UniProt P05177). Description: p450-cyp1a2 (AID 410; calls by dose curve;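 also: -100% = full effect of reference inhibitor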). The procedure, abridged: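 Read-out is luminescence from luciferin produced by CYP1A2 demethylation of Luciferin-ME (100uM, at Km). Detection reagent stopped the 60 min NADPH-dependent reaction; signals were normalized to 57 uM furafylline.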
Assay [3] is described as follows: Stat Signaling Pathway (AID 446; active = well fitted curve in either direction with a large enough effect, not every such curve was filed as active;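 also: ME-180 cervical cancer cells given 40 pM IL-6 alongside compound; SIE-controlled beta-lactamase reporter measured as 460/530 nm FRET emission ratio; % is scaled to controls: 0 for no effect and ±100 for the full control effect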). The settings on record: ME-180 (cervical carcinoma) SIE beta-lactamase reporter, IL-6 stimulated, 5 h; at 7.69 µM (top of the series) unless noted. In short, it runs like this: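 Overnight-plated ME-180 cells bearing a STAT Inducible Element beta-lactamase reporter; 5 h co-exposure to compound and 40 pM IL-6; values normalized to 300 pM IL-6 and 125 nM JAK inhibitor controls.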

The target in assay [4] is Glucocorticoid receptor (Homo sapiens) (UniProt P04150). The assay is described as follows: GR-GFP Redistribution (AID 450;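 active = compounds whose dose series gives a full or clear partial fitted curve of increased nuclear translocation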; also: potency is read from the fitted curve at half-maximal effect). The settings on record: U2OS GR-GFP nuclear translocation, laser cytometry, 2 h.
Assay [5] shares this target. Description: GR-EFC Redistribution (AID 451; calls by dose curve; also: potency is read from the fitted curve at half-maximal effect). Conditions: CHO-K1 GR-EFC translocation, beta-gal luminescence, 2 h. The procedure, abridged: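 Translocation of GR-ED fusion to nuclear EA restores b-gal, read by luminescence after 1 h room-temperature detection. Engineered CHO-K1 biosensor cells, 1,000/well, exposed 2 h at 37 C to titrations up to 46 uM final.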
Assay [6] addresses Mitogen-activated protein kinase 10 (Mus musculus) (UniProt Q61831). Description: JNK3 AlphaScreen Assay (AID 530; active = well fitted curve in either direction with a large enough effect, not every such curve was filed as active;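 also: kinase came from lysate of stimulated human HepG2 cells; signal reports phosphorylation of biotinylated GST-cJun 1-79 at Ser73 with 10 µM ATP; % is scaled to controls: 0 for no effect and ±100 for the full control effect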). In short, it runs like this:
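Kinase buffer: 20 mM Tris-HCl pH 7.6, 10 mM MgCl2, 1 mM DTT, 0.1 mM Na3VO4, 0.01% Tween-20; ATP 10 uM. Substrate biotin-GST-cJun(1-79), enzyme from activated HepG2 lysates. Detection by Ser73 phospho-antibody AlphaScreen.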
Background: Bead proximity is the source of the signal in Alpha formats.

Assay [7] deals with 3',5'-cyclic-AMP phosphodiesterase 4B (Homo sapiens) (UniProt Q07343). Description: qHTS Assay for Inhibitors of PDE-IV (AID 607; active = well fitted activation curve with a large enough effect in the main read-out, with a control signal flat, not every such curve was filed as active; also: % of control where 0% means no effect). The procedure, abridged:
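Live HEK293 cells with a modified cyclic nucleotide-gated (CNG) channel report intracellular cAMP via membrane-potential dye fluorescence (ex 535/em 590 nm). Endogenous PDE-IV was targeted. Compounds were tested at up to 22.9 uM final; RO 20-1724 100 uM served as control.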
On the technique in general: qHTS replaces the single test concentration by a dilution series.

In assay [8] the target is ATP-dependent 6-phosphofructokinase (Trypanosoma brucei brucei) (UniProt O15648). Description: qHTS Assay to Find Inhibitors of T. brucei phosphofructokinase: hit validation (AID 492961).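 Also: luminescence reports ADP formed as PFK phosphorylates fructose-6-phosphate with ATP; % is scaled to controls: 0 for no effect and ±100 for the full control effect.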 The procedure, abridged: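 ADP-Glo luminescence read-out of ADP formed by 1.25 nM PFK from 0.1 mM ATP and 0.5 mM F6P (TEA pH 8.0, 45 min, RT). Compounds titrated; activity normalized to no-enzyme and full-enzyme controls.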

The target of assay [9] is Luciferin 4-monooxygenase (Photinus pyralis) (UniProt P08659). The assay is described as follows: Biochemical firefly luciferase enzyme assay for NPC (AID 624030).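 Also: purified P. pyralis luciferase at 10 nM with luciferin and ATP substrate; 0% = DMSO and -100% = full luciferase inhibition by PTC124 control; nearly all actives have a fitted effect of over 70% in size.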 The procedure, abridged:
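Direct inhibition of firefly luciferase enzyme (10 nM final, 50 mM Tris Acetate) assessed by luminescence within 5 minutes. Percent activity scaled between DMSO and PTC124 positive control, with concentration-effect curves classified by fit quality and response.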

Assay [10] is described as follows: S16 Schwann cell viability assay (CellTiter-Glo assay) (AID 624031).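 Also: native untransfected S16 rat Schwann cells; cellular ATP luminescence as a viability measure; plate controls were DMSO-treated cells for no effect and cell-free wells for full effect; nearly all actives have a fitted effect of over 70% in size.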 In short, it runs like this: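 Cells were seeded at 500-750 per well in phenol red-free DMEM with 10% FBS and left overnight. Compounds or DMSO were pinned in, incubation ran 24 h at 37 °C/5% CO2, then CellTiter-Glo reagent was added and luminescence measured.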
Assay [11] can be described thus: S16 Schwann cell PMP22 intronic element firefly luciferase assay (AID 624032). Also: potency is read from the fitted curve at half-maximal effect; nearly all actives have a fitted effect of over 30% in size. In short, it runs like this: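 Luciferase reporter of PMP22 intronic-element expression in stably transfected S16 rat Schwann cells, read by ONE-Glo luminescence after 24 h compound exposure at 37 C. Activity scaled between DMSO (0%) and positive-control PTC124; concentration-effect curves quality-classified.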

Another assay relates to 7G8. The assay is described as follows: qHTS profiling for inhibitors of Plasmodium falciparum proliferation (AID 504749). Also: nearly all actives have a fitted effect of over 60% in size. Also: potency is read from the fitted curve at half-maximal effect.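 As to activity, negative = inhibition: 0% = DMSO vehicle and full inhibition = artemisinin control.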 Conditions: P. falciparum in erythrocytes, SYBR Green DNA, 72 h; series mostly up to 28.7 µM. The procedure, abridged:
(§1)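 In a 72 h erythrocytic culture (37 C, humidified, 5% CO2) at 2.5% hematocrit and 0.3% starting parasitemia, compounds were tested; SYBR Green I in detergent lysis buffer stained parasite DNA overnight.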

In another assay the test system is ATS189. Described as above. Conditions: P. falciparum in erythrocytes, SYBR Green DNA, 72 h; series mostly up to 28.7 µM. In short, it runs like this: as §1
In the next assay the test system is CP192. The assay is described as above. Conditions: P. falciparum in erythrocytes, SYBR Green DNA, 72 h; series mostly up to 28.7 µM. In short, it runs like this: as §1
In the next assay the test system is CP262. The description is as above. The settings on record: P. falciparum in erythrocytes, SYBR Green DNA, 72 h; series mostly up to 28.7 µM. The procedure, abridged: as §1
The test system of the next assay is CP335. Described as above. Conditions: P. falciparum in erythrocytes, SYBR Green DNA, 72 h; series mostly up to 28.7 µM. The procedure, abridged:
as §1

The subject of another assay is Dd2. The description is as above. The settings on record: P. falciparum in erythrocytes, SYBR Green DNA, 72 h; series mostly up to 28.7 µM. In short, it runs like this:
as §1

For the next assay, the system named is ECU. Described as above. Conditions: P. falciparum in erythrocytes, SYBR Green DNA, 72 h; series mostly up to 28.7 µM. The procedure, abridged: as §1
Another assay has as its system FAB9. The description is as above. The settings on record: P. falciparum in erythrocytes, SYBR Green DNA, 72 h; series mostly up to 28.7 µM. In short, it runs like this: as §1
The test system of the next assay is ICS. Described as above. Conditions: P. falciparum in erythrocytes, SYBR Green DNA, 72 h; series mostly up to 28.7 µM. The procedure, abridged:
as §1

The test system of a further assay is JCK. The assay is described as above. The settings on record: P. falciparum in erythrocytes, SYBR Green DNA, 72 h; series mostly up to 28.7 µM. The procedure, abridged: as §1
The next assay concerns P93_24. The description is as above. The settings on record: P. falciparum in erythrocytes, SYBR Green DNA, 72 h; series mostly up to 28.7 µM. The procedure, abridged:
as §1

The test system of a further assay is PC15. Described as above. Conditions: P. falciparum in erythrocytes, SYBR Green DNA, 72 h; series mostly up to 28.7 µM. The procedure, abridged:
as §1

For a further assay, the system named is PC49. The assay is described as above. The settings on record: P. falciparum in erythrocytes, SYBR Green DNA, 72 h; series mostly up to 28.7 µM. In short, it runs like this:
as §1

The subject of a further assay is SC27B. Described as above. The settings on record: P. falciparum in erythrocytes, SYBR Green DNA, 72 h; series mostly up to 28.7 µM. The procedure, abridged:
as §1

In a further assay the test system is TAB109. The description is as above. The settings on record: P. falciparum in erythrocytes, SYBR Green DNA, 72 h; series mostly up to 28.7 µM. The procedure, abridged:
as §1

For another assay, the system named is TAB165. The assay is described as above. The settings on record: P. falciparum in erythrocytes, SYBR Green DNA, 72 h; series mostly up to 28.7 µM. In short, it runs like this:
as §1

The next assay relates to W2. The description is as above. Conditions: P. falciparum in erythrocytes, SYBR Green DNA, 72 h; series mostly up to 28.7 µM. The procedure, abridged: as §1
Assay [12] is described as follows: NFAT Signaling Pathway (AID 444; active = well fitted curve in either direction with a large enough effect, not every such curve was filed as active). Conditions: Jurkat NFAT-bla M1, carbachol, beta-lactamase ratio, 5 h; at 7.69 µM (top of the series) unless noted. The procedure, abridged: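 Read-out: CCF4 FRET ratio (460 nm/530 nm) after 1 h RT dye loading, used for %activity and AC50 from titration series. Cells: Jurkat NFAT-β-lactamase/M1 line, treated with compound plus 1 uM carbachol for 5 h, 37 °C.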

Assay [13] addresses Cytochrome P450 2C9 (Homo sapiens) (UniProt P11712). The assay is described as follows: qHTS Assay for Inhibitors and Substrates of Cytochrome P450 2C9 (AID 883). Also: % is scaled to controls: 0 for no effect and ±100 for the full control effect; nearly all actives have a fitted effect of over 60% in size. In short, it runs like this: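 Luminescent read-out of deoxyluciferin hydroxylation, normalized to 57uM sulphaphenazole (AC100). Reaction: 10nM enzyme, 100uM Luciferin-H (equal to KM), 25mM KPO4, 10 min compound preincubation, then 60 min with NADPH regeneration, both at 37C.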

A number with no mark means an inactive call. Results filed as inconclusive are left out. The source made the active and inactive calls. Unless noted, calls follow the shape of the dose curve; as a rule, active = well fitted curve in the direction sought with a large enough effect; inconclusive = small, poorly fitted or top-dose-only effect, or another doubt; inactive = no such curve, though single readings can be large; an effect the other way counts as inactive or inconclusive.

Glucocorticoid receptor (Homo sapiens), sequence (P04150 whole entry, looked up, the tested form may be a part): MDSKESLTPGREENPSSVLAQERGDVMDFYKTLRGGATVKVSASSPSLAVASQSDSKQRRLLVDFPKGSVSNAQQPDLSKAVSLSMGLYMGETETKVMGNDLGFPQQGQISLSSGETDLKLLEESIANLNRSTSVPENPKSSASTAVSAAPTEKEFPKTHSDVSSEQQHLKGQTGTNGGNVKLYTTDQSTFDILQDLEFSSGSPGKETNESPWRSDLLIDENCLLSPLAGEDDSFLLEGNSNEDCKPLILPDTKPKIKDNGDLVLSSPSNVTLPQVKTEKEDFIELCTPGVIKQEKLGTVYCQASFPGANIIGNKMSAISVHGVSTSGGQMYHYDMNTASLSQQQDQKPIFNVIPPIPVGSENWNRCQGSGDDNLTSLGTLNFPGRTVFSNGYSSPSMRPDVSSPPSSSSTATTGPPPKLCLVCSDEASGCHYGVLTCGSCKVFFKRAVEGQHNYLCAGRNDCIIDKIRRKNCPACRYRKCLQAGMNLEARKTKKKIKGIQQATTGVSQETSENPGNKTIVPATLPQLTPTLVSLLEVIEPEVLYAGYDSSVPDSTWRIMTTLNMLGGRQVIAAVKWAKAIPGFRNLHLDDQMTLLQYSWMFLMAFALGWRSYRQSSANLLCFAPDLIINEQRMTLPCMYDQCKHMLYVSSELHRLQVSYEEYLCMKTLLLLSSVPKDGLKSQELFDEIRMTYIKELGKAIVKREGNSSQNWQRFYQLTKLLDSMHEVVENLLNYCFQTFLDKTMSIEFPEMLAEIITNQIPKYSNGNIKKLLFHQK
3',5'-cyclic-AMP phosphodiesterase 4B (Homo sapiens), sequence (Q07343 whole entry, looked up): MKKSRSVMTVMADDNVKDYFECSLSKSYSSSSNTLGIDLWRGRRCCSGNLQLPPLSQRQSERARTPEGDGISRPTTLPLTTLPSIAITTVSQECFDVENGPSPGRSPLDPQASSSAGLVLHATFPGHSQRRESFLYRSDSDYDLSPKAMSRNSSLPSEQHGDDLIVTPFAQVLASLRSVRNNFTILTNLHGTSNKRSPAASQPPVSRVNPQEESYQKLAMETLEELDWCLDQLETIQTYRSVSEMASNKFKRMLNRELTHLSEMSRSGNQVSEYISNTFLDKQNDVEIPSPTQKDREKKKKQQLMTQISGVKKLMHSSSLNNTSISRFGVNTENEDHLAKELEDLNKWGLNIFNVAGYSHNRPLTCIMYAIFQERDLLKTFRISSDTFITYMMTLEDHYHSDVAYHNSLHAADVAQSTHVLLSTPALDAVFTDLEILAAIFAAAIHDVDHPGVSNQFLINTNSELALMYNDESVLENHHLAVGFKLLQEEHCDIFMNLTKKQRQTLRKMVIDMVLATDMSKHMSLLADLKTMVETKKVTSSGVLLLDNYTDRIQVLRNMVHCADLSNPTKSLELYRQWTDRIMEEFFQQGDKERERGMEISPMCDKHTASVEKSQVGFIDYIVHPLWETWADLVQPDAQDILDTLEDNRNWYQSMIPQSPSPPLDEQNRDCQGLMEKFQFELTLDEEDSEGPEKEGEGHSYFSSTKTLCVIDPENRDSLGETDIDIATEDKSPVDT
Cytochrome P450 1A2 (Homo sapiens), sequence (P05177 whole entry, looked up): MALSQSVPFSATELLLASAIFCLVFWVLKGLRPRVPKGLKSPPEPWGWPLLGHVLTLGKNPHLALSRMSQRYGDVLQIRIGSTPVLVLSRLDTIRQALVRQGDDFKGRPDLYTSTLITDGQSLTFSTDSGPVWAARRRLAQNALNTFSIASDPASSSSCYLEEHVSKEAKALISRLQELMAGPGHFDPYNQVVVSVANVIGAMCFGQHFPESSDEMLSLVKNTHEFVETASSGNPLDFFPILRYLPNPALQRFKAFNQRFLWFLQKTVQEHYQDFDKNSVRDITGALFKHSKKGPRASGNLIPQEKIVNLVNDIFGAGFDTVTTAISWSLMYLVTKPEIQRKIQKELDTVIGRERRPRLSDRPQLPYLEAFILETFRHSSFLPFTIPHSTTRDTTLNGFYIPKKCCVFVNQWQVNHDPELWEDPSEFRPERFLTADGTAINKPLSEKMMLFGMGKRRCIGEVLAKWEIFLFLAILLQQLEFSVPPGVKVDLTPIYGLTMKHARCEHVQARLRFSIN
Luciferin 4-monooxygenase (Photinus pyralis), sequence (P08659 whole entry, looked up): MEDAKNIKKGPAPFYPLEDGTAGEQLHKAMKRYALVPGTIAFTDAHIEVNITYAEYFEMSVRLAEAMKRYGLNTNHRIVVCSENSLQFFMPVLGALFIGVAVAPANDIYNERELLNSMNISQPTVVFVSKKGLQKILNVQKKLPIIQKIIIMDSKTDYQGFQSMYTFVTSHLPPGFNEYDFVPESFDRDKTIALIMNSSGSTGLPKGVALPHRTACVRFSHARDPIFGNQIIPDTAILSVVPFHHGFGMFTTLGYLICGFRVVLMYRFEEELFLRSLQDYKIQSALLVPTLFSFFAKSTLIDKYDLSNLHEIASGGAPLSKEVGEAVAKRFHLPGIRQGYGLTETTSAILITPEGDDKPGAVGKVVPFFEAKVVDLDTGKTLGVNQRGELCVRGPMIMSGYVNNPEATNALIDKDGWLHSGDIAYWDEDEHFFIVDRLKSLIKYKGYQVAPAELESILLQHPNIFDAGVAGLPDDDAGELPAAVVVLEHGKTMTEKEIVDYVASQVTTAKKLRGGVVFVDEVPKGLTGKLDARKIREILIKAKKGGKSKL
Cytochrome P450 2C9 (Homo sapiens), sequence (P11712 whole entry, looked up): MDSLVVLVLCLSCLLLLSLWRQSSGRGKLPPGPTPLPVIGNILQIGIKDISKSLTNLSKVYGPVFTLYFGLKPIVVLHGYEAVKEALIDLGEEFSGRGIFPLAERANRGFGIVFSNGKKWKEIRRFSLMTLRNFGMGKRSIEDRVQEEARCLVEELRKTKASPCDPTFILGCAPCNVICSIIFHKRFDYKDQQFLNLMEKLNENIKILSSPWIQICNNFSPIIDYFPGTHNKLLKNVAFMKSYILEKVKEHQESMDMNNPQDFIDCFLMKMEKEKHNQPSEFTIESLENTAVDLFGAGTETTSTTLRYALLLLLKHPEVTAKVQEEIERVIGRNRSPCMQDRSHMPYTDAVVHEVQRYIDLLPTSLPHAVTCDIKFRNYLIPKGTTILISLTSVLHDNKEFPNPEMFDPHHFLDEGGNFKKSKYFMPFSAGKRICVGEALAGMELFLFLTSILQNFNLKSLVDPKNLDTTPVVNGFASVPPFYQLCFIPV
ATP-dependent 6-phosphofructokinase (Trypanosoma brucei brucei), sequence (O15648 whole entry, looked up): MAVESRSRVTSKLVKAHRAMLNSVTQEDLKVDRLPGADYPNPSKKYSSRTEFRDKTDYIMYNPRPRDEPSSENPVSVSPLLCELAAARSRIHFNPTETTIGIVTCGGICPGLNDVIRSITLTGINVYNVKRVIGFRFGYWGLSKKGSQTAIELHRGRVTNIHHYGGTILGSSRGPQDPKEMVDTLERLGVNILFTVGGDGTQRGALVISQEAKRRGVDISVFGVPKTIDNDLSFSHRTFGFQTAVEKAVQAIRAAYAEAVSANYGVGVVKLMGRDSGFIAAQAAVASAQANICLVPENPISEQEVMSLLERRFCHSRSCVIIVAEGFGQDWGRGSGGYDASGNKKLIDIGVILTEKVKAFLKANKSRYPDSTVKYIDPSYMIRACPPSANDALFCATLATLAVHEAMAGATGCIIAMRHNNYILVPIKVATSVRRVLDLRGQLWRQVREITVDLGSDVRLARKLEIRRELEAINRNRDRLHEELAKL

For `C=C(NC(=O)C(=C)NC(=O)c1csc(C2=N[C@@H]3c4csc(n4)[C@@H]4NC(=O)c5csc(n5)[C@@H]([C@](C)(O)[C@H](C)O)NC(=O)[C@@H]5CSC(=N5)/C(=C/C)NC(=O)[C@@H]([C@H](C)O)NC(=O)c5csc(n5)[C@]3(CC2)NC(=O)[C@@H](C)NC(=O)C(=C)NC(=O)[C@@H](C)NC(=O)[C@@H]([C@@H](C)CC)N[C@H]2C=Cc3c([C@H](C)O)cc(nc3[C@@H]2O)C(=O)O[C@H]4C)n1)C(N)=O`, in assay [1], the activity change, negative = inhibition is -15.7% [at 17.2 µM]. The Potency result (in assay [2]; in assay [6]; in assay [7]; in [10]; in the assay on ATS189; with CP192) was “inactive” throughout. Also, the Potency result with CP262, in the assay with ECU, in the assay with FAB9, with JCK, in the assay with PC15 and with PC49 was “inactive” each time. Further, in the assay with SC27B, the Potency entry was “inactive”. In addition, the activity, negative = inhibition in assay [3] was -4.53% [at 17.2 µM]. Besides, the Potency in [4] was greater than 20.6 µM; in assay [5], greater than 20.6 µM; in [11], 8.7 µM (active); with 7G8, 3.16 µM (active); with CP335, 2.28 µM (active); in the assay with Dd2, 1.12 µM (active). The Potency with ICS was 3.16 µM (active); in the assay with P93_24, 1.78 µM (active); with TAB109, 0.398 µM (active); with TAB165 it was 2.82 µM (active); in the assay on W2 it was 1.61 µM (active). Also, the call in [8] and in [9] was inactive.
With `CCN(CC)[C@@H](C)C(=O)N1c2ccccc2Sc2ccccc21`, the activity change, negative = inhibition in assay [1] was 14.4% [at 38 µM]; in [12] it was -74.6% [at 38 µM] (active). For the same compound, the Potency entry in [2], in assay [6], in assay [7] and in assay [13] was “inactive” each time. Also, the Potency in assay [4] and in [5] was greater than 46 µM throughout.
